{"source": "PubChem BioAssay (NCI)", "note": "This is part of a sample that, as a whole, favours compounds with a hit. Of some 83,000 tested, about 20% had one in any assay.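 Cells were grown in 96-well plates and exposed to the test compound at a single concentration for 48 hours; results are reported as percent growth, with values below 10 considered active.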 A number with no mark means an inactive call. The source made the active and inactive calls."}
{"system": "NCI-H322M lung", "test": "NCI-60 one-dose screen, 48 h (100 = growth as untreated, 0 = no growth, -100 = all killed)", "conditions": "10 µM unless noted"}
{"smiles": "COc1ccc(S(=O)(=O)N2CCN(c3cc4c(cc3F)c(=O)c(C(=O)O)cn4C3CC3)CC2)c(OC)c1", "growth": "91.6%"}
{"smiles": "CCC(C)NCC(=O)O", "note": "(stereo not drawn)", "growth": "118%"}
{"smiles": "O=C(O)Cc1ccc2c(c1)Cc1cccnc1O2", "growth": "109%"}
{"smiles": "COc1cc(Cn2c(SCC(=O)Nc3ccc(Cl)cc3)nc3ccccc3c2=O)cc(OC)c1OC", "growth": "64.4%"}
{"smiles": "CC(C)(C)OC(=O)N[C@@H](Cc1ccccc1)C(=O)N(Cc1ccccc1)C1(C(=O)NCc2ccccc2)CCN(Cc2ccccc2)CC1", "growth": "64.3%"}
{"smiles": "COC(=O)C(CC(=O)c1ccc(-c2ccccc2)cc1)c1ccccc1", "note": "(stereo not drawn)", "growth": "96.8%"}
{"smiles": "C=C1C(=O)O[C@H]2[C@H]1CC/C(Cn1cc(-c3ccccc3C(F)(F)F)nn1)=C\\CC[C@@]1(C)O[C@@H]21", "growth": "81.6%"}
{"smiles": "O=C(O)C(=Cc1c2ccccc2cc2ccccc12)C(=O)O", "growth": "100%"}
{"smiles": "CN(C)c1nc(N)c(N=O)c(N)n1", "growth": "111%"}
{"smiles": "CCCCCCC[C@@H](O)CC(=O)N[C@H](CCCCN)C(=O)N[C@H](Cc1c[nH]c2ccccc12)C(=O)NC(CCCCN)C(=O)N[C@H](CC(C)C)C(=O)N[C@H](Cc1ccccc1)C(=O)N[C@H](CCCCN)C(=O)N[C@H](CCCCN)C(=O)N[C@H](CC(C)C)C(=O)N1CCCC1C(=O)N[C@H](CCCCN)C(=O)N[C@H](Cc1ccccc1)C(=O)N[C@H](CC(C)C)C(=O)N[C@H](Cc1c[nH]cn1)C(=O)N[C@H](CC(C)C)C(=O)N[C@H](C)C(=O)N[C@H](CCCCN)C(=O)N[C@H](CCCCN)C(=O)N[C@H](Cc1ccccc1)C(=O)O", "note": "(stereo partly drawn)", "growth": "-71.9% (active)"}
{"smiles": "O=S(=O)(NCCCNc1cc(-c2cn(-c3ccccc3)nc2-c2cccc(O)c2)ccn1)c1cccc2ccccc12", "growth": "44.3%"}
{"smiles": "O=C(NCCCN1CCN(CCCNC(=O)C2CCCCC2)CC1)C1CCCCC1", "growth": "91.9%"}
{"smiles": "CCN(Cc1ccc(CN(CC)C(=O)C(Cl)(Cl)Cl)cc1)C(=O)C(Cl)(Cl)Cl", "growth": "118%"}
{"smiles": "CCOC(=O)CC(C#N)(CC(=O)OCC)C(=O)OCC", "growth": "112%"}
{"smiles": "COc1ncc(-c2ccc3ncnc(Nc4cccc(Cl)c4)c3c2)cc1NS(=O)(=O)C1CC1", "growth": "-5.8% (active)"}
{"smiles": "Cc1cc(C)c(S(=O)(=O)N2CCN(c3cc4c(cc3F)c(=O)c(C(=O)O)cn4C3CC3)CC2)c(C)c1", "growth": "74.7%"}
{"smiles": "COc1ccc(/C=C/C(=O)OCC(=O)NNC(=O)c2ccccc2)cc1OC", "growth": "117%"}
{"smiles": "O=C1c2ccccc2C(=O)c2c1oc1oc3c(c(=O)c21)c(=O)n(-c1ccccc1)c1ccccc31", "growth": "63.5%"}
{"smiles": "O=C(Nc1ccc(Cl)cc1)c1cc(-c2ccc(F)cc2)c2sc(=O)[nH]c2n1", "growth": "13.2%"}
{"smiles": "CC(C)(C)c1ccc(S(=O)(=O)Oc2ccc3c4c(c(=O)oc3c2)CCCCC4)cc1", "growth": "85.9%"}
{"smiles": "CCN(CC)CCSc1c2ccc(Cl)cc2nc2ccc(OC)cc12", "growth": "105%"}
{"smiles": "Cc1ccc(OCCn2c(C)nn(-c3ccc(Cl)cc3)c2=O)cc1", "growth": "108%"}
{"smiles": "O=C(CN1CCN(c2cc3c(cc2F)c(=O)c(C(=O)O)cn3C2CC2)CC1)Nc1ccc(C(=O)/C=C/c2ccc(Cl)cc2)cc1", "growth": "111%"}
{"smiles": "CCC(c1ccc(OC)cc1)C(CC)c1ccc(OCC[N+](C)(C)C)cc1", "note": "(stereo not drawn)", "growth": "89.6%"}
{"smiles": "O=C(C[N+](=O)[O-])c1ccc(Cl)cc1", "growth": "112%"}
{"smiles": "O=C(CCC(=O)OC1CCCC1)OC1CCCC1", "growth": "97%"}
{"smiles": "CCOC(=O)c1ccccc1NC(c1ccccc1)c1ccc2cccnc2c1O", "note": "(stereo not drawn)", "growth": "42.5%"}
{"smiles": "C/C(=C\\c1csc(C)n1)[C@@H]1C[C@@H]2O[C@]2(C)CCC[C@H](C)[C@H](O)[C@@H](C)C(=O)C(C)(C)[C@@H](O)CC(=O)N1", "growth": "-83.3% (active)"}
{"smiles": "COc1ccc(C2CC(c3cccs3)=NN2c2ccc(S(=O)(=O)NC(=O)Nc3ccc(C)cc3)cc2)cc1", "note": "(stereo not drawn)", "growth": "104%"}
{"smiles": "CCSc1nnc(NC(=O)COc2ccc(Cl)cc2C)s1", "growth": "120%"}
{"smiles": "COc1cc(CNC(=O)CSc2nc3ccccc3c(=O)n2Cc2cc(OC)c(OC)c(OC)c2)cc(OC)c1OC", "growth": "95.4%"}
{"smiles": "COc1ccc(NC(=S)/N=c2\\oc3c(OC)cccc3cc2-c2cc3ccccc3[nH]2)cc1", "growth": "80.8%"}
{"smiles": "COc1ccc(C2=CC(c3ccc(Oc4ccnc5cc(Cl)ccc45)c(OC)c3)c3c(nc(OC)[nH]c3=O)N2)cc1", "note": "(stereo not drawn)", "growth": "72.9%"}
